SMILES strings stand for the structures.

Assay [1] concerns the target Calcium/calmodulin-dependent protein kinase type 1 (Homo sapiens) (UniProt Q14012). The note with it: at 1 µM.
Assay [2] shares this target. The note with it: at 10 µM.
The target in assay [3] is Calcium/calmodulin-dependent protein kinase type II subunit beta (Homo sapiens) (UniProt Q13554). The note with it: at 1 µM.
Assay [4] shares this target. The note with it: at 10 µM.
Assay [5] concerns the target Calcium/calmodulin-dependent protein kinase type II subunit gamma (Homo sapiens) (UniProt Q13555). Conditions: at 1 µM.
Assay [6] has the same target. Conditions: at 10 µM.
Assay [7] has as its target Calcium/calmodulin-dependent protein kinase type II subunit delta (Homo sapiens) (UniProt Q13557). Conditions: at 1 µM.
For assay [8] the target is unchanged. Conditions: at 10 µM.
Assay [9] concerns the target T1, Calcium/calmodulin-dependent protein kinase type IV (Homo sapiens) (UniProt Q16566).
T1 sequence (whole entry): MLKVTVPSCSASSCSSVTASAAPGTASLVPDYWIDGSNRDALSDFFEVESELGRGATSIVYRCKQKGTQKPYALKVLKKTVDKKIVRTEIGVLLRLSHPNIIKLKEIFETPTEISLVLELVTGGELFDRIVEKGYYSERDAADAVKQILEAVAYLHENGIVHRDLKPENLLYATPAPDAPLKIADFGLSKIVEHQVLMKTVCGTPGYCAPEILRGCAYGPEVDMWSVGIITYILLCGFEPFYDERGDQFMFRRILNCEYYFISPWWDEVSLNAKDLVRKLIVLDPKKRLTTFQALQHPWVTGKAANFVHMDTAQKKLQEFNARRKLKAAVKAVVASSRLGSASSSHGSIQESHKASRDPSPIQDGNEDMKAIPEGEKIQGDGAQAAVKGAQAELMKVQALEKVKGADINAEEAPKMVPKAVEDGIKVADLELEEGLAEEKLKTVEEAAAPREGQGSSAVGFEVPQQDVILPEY
Conditions: at 1 µM.

Assay [10] addresses T1, Calcium/calmodulin-dependent protein kinase type IV (Homo sapiens). The note with it: at 10 µM.
For assay [11], the target named is Death-associated protein kinase 1 (Homo sapiens) (UniProt P53355). The note with it: at 10 µM.
Assay [12] deals with Death-associated protein kinase 2 (Homo sapiens) (UniProt Q9UIK4). The note with it: at 1 µM.
The target is the same in assay [13]. The note with it: at 10 µM.
Assay [14] deals with T2, Serine/threonine-protein kinase DCLK2 (Homo sapiens) (UniProt Q8N568).
T2 sequence (whole entry): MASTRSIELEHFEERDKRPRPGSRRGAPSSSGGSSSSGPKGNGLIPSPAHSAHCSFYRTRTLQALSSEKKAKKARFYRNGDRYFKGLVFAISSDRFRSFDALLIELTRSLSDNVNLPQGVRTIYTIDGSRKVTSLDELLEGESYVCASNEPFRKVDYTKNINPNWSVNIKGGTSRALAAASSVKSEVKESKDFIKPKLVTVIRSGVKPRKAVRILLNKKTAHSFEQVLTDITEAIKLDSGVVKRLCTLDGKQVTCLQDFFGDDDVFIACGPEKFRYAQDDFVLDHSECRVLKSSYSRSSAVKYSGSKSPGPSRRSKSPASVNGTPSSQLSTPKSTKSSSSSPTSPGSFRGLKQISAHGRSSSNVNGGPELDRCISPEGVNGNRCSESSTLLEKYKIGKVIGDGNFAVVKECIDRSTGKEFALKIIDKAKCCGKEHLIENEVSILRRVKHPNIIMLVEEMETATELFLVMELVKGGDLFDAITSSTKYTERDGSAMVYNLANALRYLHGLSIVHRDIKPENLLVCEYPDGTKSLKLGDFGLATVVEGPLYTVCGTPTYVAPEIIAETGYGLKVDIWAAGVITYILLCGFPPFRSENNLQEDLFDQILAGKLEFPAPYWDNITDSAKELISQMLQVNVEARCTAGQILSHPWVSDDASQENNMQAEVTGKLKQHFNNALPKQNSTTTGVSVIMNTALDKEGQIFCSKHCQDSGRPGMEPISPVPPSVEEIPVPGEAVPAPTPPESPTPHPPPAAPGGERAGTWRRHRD
Conditions: at 1 µM.

Assay [15] concerns the target T2, Serine/threonine-protein kinase DCLK2 (Homo sapiens). Conditions: at 10 µM.
Assay [16] deals with T3, Discoidin domain-containing receptor 2 (Homo sapiens) (UniProt Q16832).
T3 sequence (whole entry): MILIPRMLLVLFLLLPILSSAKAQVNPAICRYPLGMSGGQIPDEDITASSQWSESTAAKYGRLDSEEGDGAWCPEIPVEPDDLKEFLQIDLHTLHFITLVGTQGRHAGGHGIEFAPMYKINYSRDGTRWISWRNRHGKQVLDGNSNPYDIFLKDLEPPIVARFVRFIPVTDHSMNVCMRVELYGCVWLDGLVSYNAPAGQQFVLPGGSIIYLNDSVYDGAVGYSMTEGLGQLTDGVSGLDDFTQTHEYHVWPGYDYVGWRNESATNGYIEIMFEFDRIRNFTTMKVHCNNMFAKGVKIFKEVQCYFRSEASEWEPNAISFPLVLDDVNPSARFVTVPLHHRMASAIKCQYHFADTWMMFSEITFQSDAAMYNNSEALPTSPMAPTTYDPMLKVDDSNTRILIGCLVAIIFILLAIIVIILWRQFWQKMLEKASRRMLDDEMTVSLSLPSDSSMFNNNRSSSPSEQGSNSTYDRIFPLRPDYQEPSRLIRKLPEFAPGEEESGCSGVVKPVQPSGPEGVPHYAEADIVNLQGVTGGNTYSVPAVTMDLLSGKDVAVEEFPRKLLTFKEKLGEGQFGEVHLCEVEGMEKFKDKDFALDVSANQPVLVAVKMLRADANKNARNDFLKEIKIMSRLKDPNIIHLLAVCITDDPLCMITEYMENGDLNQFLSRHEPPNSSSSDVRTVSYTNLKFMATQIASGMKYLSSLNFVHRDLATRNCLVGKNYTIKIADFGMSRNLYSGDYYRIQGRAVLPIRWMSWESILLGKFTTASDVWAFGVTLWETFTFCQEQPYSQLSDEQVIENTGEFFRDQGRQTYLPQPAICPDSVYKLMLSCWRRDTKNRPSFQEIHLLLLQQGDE
Conditions: at 1 µM.

Assay [17] has as its target T3, Discoidin domain-containing receptor 2 (Homo sapiens). Conditions: at 10 µM.
The target of assay [18] is T4, Myotonin-protein kinase (Homo sapiens) (UniProt Q09013).
T4 sequence (whole entry): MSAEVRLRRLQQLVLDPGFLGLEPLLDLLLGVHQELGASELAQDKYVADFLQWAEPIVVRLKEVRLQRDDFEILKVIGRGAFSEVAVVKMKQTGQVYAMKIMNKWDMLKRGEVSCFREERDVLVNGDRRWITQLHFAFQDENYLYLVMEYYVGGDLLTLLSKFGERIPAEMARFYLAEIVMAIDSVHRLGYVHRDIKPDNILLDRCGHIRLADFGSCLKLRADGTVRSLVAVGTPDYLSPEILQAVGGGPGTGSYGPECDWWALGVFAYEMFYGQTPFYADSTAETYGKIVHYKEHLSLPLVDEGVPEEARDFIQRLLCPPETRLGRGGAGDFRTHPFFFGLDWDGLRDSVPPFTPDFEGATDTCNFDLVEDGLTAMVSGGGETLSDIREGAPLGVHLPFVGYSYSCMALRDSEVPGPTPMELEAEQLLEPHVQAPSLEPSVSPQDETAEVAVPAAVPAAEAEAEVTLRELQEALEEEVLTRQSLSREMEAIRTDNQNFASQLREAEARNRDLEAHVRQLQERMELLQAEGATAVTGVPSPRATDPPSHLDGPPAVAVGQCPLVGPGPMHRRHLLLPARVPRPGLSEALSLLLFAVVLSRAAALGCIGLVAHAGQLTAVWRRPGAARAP
The note with it: at 1 µM.

For assay [19], the target named is T4, Myotonin-protein kinase (Homo sapiens). The note with it: at 10 µM.
Assay [20] concerns the target T5, Serine/threonine-protein kinase 17A (Homo sapiens) (UniProt Q9UEE5).
T5 sequence (whole entry): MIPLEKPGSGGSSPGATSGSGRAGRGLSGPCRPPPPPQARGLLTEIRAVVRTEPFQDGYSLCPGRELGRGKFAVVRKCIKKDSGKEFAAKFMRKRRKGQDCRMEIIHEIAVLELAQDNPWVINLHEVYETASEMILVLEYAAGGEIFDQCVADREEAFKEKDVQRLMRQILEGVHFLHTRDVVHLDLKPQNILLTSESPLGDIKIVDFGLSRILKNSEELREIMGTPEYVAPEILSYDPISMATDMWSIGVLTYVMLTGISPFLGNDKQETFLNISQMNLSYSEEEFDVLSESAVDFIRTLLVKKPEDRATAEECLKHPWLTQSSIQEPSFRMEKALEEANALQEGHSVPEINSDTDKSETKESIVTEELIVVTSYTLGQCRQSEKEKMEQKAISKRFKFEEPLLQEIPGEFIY
Conditions: at 1 µM.

Chain of Calcium/calmodulin-dependent protein kinase type 1 (Homo sapiens) (Q14012 whole entry, looked up): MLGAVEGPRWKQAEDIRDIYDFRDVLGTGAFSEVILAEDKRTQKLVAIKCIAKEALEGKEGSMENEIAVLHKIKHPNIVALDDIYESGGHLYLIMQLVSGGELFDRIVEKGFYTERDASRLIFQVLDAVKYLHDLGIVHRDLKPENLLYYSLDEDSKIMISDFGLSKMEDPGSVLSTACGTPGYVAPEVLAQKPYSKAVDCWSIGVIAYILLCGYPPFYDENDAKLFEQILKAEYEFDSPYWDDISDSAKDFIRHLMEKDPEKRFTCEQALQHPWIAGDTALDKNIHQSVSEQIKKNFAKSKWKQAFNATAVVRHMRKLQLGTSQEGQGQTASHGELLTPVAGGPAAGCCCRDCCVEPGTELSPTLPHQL
Chain of Death-associated protein kinase 2 (Homo sapiens) (Q9UIK4 whole entry, looked up): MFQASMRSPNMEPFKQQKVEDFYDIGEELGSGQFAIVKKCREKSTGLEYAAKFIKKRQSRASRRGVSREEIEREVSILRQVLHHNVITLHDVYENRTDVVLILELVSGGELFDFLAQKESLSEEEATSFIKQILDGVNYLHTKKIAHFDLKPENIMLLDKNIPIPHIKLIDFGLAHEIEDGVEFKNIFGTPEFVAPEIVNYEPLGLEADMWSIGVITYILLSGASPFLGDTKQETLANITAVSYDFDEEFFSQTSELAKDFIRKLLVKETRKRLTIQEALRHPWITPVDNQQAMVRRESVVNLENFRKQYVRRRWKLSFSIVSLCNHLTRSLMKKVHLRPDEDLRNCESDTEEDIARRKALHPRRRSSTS
Chain of Calcium/calmodulin-dependent protein kinase type II subunit gamma (Homo sapiens) (Q13555 whole entry): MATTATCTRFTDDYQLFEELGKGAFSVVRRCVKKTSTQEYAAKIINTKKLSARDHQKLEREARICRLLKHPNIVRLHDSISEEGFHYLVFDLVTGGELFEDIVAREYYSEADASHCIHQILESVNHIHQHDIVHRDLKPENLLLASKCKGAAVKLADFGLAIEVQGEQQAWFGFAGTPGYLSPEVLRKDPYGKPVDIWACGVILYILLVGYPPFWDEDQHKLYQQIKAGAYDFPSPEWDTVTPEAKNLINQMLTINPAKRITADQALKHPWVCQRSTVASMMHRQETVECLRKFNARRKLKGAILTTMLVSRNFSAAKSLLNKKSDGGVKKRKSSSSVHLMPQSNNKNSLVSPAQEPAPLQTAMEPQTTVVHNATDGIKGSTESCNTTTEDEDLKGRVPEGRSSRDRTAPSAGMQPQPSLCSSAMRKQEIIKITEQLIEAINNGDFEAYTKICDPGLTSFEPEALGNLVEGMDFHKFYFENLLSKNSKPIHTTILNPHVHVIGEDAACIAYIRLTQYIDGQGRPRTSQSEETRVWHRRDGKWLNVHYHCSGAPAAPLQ
Chain of Death-associated protein kinase 1 (Homo sapiens) (P53355 whole entry, looked up): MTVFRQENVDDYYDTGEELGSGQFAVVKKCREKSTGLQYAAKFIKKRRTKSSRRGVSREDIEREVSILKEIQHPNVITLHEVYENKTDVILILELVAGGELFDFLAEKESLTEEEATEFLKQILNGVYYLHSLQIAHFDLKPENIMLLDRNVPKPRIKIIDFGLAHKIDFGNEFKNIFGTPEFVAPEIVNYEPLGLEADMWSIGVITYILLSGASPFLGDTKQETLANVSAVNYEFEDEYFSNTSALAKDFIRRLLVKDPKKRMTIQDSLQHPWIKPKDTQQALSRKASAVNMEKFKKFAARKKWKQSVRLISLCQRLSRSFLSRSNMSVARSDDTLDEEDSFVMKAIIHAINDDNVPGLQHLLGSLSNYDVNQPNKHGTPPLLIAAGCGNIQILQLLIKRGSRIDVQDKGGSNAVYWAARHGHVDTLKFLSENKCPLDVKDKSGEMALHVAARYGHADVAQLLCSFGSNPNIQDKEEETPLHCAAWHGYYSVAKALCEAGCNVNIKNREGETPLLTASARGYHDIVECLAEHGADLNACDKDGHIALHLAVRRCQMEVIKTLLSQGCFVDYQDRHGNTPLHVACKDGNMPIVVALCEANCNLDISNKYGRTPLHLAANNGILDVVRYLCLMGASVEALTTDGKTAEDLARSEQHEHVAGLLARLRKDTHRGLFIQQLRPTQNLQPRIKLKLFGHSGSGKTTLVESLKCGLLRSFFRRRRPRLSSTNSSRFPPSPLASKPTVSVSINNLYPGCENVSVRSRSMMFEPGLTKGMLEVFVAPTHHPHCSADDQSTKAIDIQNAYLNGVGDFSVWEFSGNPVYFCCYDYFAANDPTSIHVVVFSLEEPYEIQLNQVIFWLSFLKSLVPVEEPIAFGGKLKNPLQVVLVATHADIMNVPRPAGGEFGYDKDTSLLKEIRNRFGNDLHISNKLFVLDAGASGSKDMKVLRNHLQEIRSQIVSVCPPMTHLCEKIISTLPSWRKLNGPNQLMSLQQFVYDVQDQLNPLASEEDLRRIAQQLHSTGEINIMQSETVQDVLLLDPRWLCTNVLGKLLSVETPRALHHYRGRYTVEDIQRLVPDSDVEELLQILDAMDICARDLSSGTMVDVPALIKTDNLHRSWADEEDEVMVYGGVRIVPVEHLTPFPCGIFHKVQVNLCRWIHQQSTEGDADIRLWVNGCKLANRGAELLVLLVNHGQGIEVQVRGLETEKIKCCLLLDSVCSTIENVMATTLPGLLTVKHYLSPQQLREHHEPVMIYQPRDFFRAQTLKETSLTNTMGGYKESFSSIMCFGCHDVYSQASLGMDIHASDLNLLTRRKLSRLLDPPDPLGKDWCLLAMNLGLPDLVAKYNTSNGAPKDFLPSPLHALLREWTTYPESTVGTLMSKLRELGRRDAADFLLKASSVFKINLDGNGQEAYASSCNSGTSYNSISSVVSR
Chain of Calcium/calmodulin-dependent protein kinase type II subunit delta (Homo sapiens) (Q13557 whole entry): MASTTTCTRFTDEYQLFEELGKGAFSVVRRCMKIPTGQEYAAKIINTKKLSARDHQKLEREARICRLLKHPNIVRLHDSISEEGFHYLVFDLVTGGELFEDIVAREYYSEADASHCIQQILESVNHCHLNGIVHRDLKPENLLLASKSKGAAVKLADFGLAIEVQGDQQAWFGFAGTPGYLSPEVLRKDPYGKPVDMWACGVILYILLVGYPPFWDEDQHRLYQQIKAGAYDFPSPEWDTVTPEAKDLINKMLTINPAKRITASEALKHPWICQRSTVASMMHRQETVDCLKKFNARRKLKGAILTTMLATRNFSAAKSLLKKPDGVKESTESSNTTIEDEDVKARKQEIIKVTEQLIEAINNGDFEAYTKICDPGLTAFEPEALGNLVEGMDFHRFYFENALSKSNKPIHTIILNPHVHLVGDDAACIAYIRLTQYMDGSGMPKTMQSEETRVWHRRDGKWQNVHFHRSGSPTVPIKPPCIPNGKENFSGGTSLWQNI
Chain of Calcium/calmodulin-dependent protein kinase type II subunit beta (Homo sapiens) (Q13554 whole entry): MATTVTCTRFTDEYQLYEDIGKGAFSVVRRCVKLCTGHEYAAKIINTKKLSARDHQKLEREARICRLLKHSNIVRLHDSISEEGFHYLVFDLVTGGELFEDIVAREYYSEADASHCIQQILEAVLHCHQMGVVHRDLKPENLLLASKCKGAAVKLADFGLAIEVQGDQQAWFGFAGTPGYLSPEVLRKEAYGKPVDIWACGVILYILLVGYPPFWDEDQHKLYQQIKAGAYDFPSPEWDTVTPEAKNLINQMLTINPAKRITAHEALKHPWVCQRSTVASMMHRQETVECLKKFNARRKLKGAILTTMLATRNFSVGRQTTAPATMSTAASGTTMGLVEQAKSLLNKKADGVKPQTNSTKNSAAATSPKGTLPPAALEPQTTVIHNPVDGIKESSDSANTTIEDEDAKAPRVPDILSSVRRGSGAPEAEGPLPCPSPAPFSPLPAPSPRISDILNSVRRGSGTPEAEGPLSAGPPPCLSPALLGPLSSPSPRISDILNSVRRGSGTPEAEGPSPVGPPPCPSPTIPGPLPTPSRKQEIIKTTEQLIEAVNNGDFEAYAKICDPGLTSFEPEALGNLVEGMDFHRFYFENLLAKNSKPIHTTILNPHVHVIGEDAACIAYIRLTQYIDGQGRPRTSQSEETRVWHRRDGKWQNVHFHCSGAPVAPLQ

As to `O=C1NC(=O)/C(=C\c2ccc3nccnc3c2)S1`, the residual activity turned out to be 109% in [1]; 80% in [2]; 65% in [3]; 18% in assay [4]; 91% in assay [5]; 34% in [6]. Further, the residual activity in [7] was 76%; in [8], 28%; in [9], 109%; in assay [10], 84%; in [11], 78%; in assay [12], 68%. The residual activity worked out at 27% in assay [13]; 73% in assay [14]; 71% in assay [15]; 109% in [16]; 101% in assay [17]; 114% in [18]. The residual activity in assay [19] amounted to 122%; in assay [20] it was 63%.
In the case of `Cc1cccc(-c2[nH]c(C(C)(C)C)nc2-c2ccc3c(c2)OCO3)n1`, the residual activity in [3] amounted to 93%; in assay [4] it was 88%; in assay [6], 99%; in [7], 105%; in assay [8], 99%; in assay [9], 129%. For the same compound, the residual activity in [10] came to 88%; in [11] it was 77%; in assay [14] it was 86%; in assay [15] it was 99%; in assay [17], 98%; in assay [18] it was 145%. In assay [19], the residual activity worked out at 143%.
Turning to `O=[N+]([O-])c1ccc(-c2nc(-c3ccc(F)cc3)c(-c3ccncc3)[nH]2)cc1`, the residual activity was 113% in assay [1]; 81% in assay [2]; 102% in assay [3]; 92% in assay [4]; 113% in assay [7]; 99% in [8]. In addition, the residual activity in assay [9] is 101%; in [10], 92%; in assay [11], 65%; in [12], 108%; in assay [13], 101%; in assay [14], 117%. Further, the residual activity in [15] came out at 111%; in assay [16], 77%; in assay [17] it was 52%; in assay [18], 96%; in assay [19], 93%; in assay [20], 116%.
On to `N#CCCc1ccc2c(c1)-c1[nH]c3ccc([N+](=O)[O-])cc3c1CC(=O)N2`, for which the residual activity in [3] came to 54%; in assay [4], 32%; in [5], 6%; in assay [6], 1%; in [7] it was 10%; in assay [8], 3%. For the same compound, the residual activity in [20] came out at 11%.
Consider `CC#CC(=O)Nc1cc2c(Nc3ccc(F)c(Cl)c3)ncnc2cn1`, for which the residual activity in assay [1] was found to be 98%; in assay [2] it was 80%; in assay [3] it was 91%; in assay [4] it was 84%; in assay [5], 108%; in assay [6] it was 93%. Besides, the residual activity in assay [7] turned out to be 107%; in [8], 97%; in [9] it was 121%; in [10], 87%; in assay [11], 90%; in [12], 88%. The residual activity in assay [13] came to 104%; in assay [14], 77%; in assay [15], 96%; in assay [16] it was 96%; in assay [17], 93%; in assay [18], 113%. The residual activity in assay [19] came to 115%; in [20] it was 105%.
On to `Cc1cncc2cccc(S(=O)(=O)N3CCCN(C(=O)CN)C[C@H]3C)c12`, for which the residual activity in assay [1] was determined as 97%; in assay [2] it was 63%; in assay [3], 76%; in assay [4], 49%; in assay [5], 95%; in [6], 64%. Further, the residual activity in assay [7] worked out at 98%; in [8], 60%; in [9], 91%; in assay [10], 22%; in assay [11], 85%; in assay [12], 90%. The residual activity in assay [14] amounted to 66%; in [15], 35%; in [16], 126%; in assay [17], 94%.
Regarding `COc1ccc(OC)c2c(=S)c3ccccc3[nH]c12`, the residual activity in assay [1] worked out at 96%; in assay [2], 77%; in assay [3] it was 92%; in assay [4], 54%; in assay [5], 90%; in assay [6], 54%. In addition, the residual activity in assay [7] is 95%; in [8], 62%; in assay [9], 100%; in assay [10], 84%; in assay [11], 93%; in assay [12], 106%. In addition, the residual activity in assay [13] was 95%; in assay [14], 101%; in assay [15], 67%; in assay [16], 99%; in [17] it was 103%; in assay [18], 120%. Further, the results for the residual activity in assay [19] and in assay [20] were 87% and 94%, respectively.
In the case of `COc1cc2ncnc(Nc3ccc(O)c(Br)c3)c2cc1OC`, the residual activity in assay [1] is 104%; in [2], 61%; in [3] it was 73%; in assay [4], 62%; in [5], 68%; in [6] it was 18%. In addition, the residual activity was found to be 79% in assay [7]; 28% in [8]; 122% in assay [9]; 67% in assay [10]; 76% in assay [11]; 77% in assay [13]. For the same compound, the residual activity amounted to 73% in assay [14]; 96% in assay [15]; 90% in assay [16]; 55% in assay [17]; 105% in assay [18]; 116% in [19]. Also, the residual activity in assay [20] came out at 77%.

The record behind these values is ChEMBL document CHEMBL2218924, “A broad activity screen in support of a chemogenomic map for kinase signalling research and drug discovery” (Biochem J, 2013).
